Source: PubChem BioAssay AID1159580 (chemical genetic matrix, 2015)
Values joined by “and” are separate entries in the source; they are usually repeats but may differ in a detail not shown here. Equal entries are not always repeated. In all, about 5,500 compounds went through this assay and about 2,000 (36%) were called active. Not shown: some 18% with an inconclusive outcome. Cut-off read from the data, not from the text of the source: active = normalized growth mostly below about 0.91 (no sharp cut-off); inconclusive = no clear call, values can overlap the other calls; inactive = mostly above about 0.92. The list shows a part of the results.

Test: chemical genetic growth profiling, strain panel (AID 1159580);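 note: tested at 20 µM; growth read once vehicle control cultures reached saturation at 30 °C; 1 = growth at the plate median or of vehicle wells; lower values mean less growth of the strain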
Conditions: S. cerevisiae deletion strains, growth OD

Measured: normalized growth

CC(Cc1ccc(O)c(O)c1)(NN)C(=O)O (stereo not drawn)
inactive: locus YAL021C, strain ccr4, hits give low values 1 | locus YAL026C, strain drs2, hits give low values 1 | locus YAL030W, strain snc1, hits give low values 0.997 | locus YBL061C, strain skt5, hits give low values 1.01 | locus YBR009C, strain hhf1, hits give low values 0.982 | locus YBR021W, strain FUR4, hits give low values 1.01 | locus YBR023C, strain chs3, hits give low values 0.976 | locus YBR171W, strain sec66, hits give low values 1.01 | locus YBR229C, strain ROT2, hits give low values 1 | locus YBR231C, strain swc5, hits give low values 0.997 | locus YBR279W, strain paf1, hits give low values 0.988 | locus YCL011C, strain gbp2, hits give low values 1.02 | locus YCL016C, strain dcc1, hits give low values 1.01 | locus YCL029C, strain bik1, hits give low values 1.02 | locus YCL069W, strain vba3, hits give low values 1 | locus YCR088W, strain abp1, hits give low values 1 | locus YDL005C, strain med2, hits give low values 1 | locus YDL035C, strain GPR1, hits give low values 1 | locus YDL040C, strain nat1, hits give low values 1 | locus YDL074C, strain BRE1, hits give low values 0.972 | locus YDL101C, strain DUN1, hits give low values 1.02 | locus YDL134C, strain PPH21, hits give low values 1.04 | locus YDL185W, strain tfp1, hits give low values 0.989 | locus YDL192W, strain arf1, hits give low values 1.01 | locus YDR001C, strain nth1, hits give low values 0.994 | locus YDR069C, strain doa4, hits give low values 0.99 | locus YDR101C, strain arx1, hits give low values 1 | locus YDR137W, strain rgp1, hits give low values 1.04 | locus YDR159W, strain sac3, hits give low values 1 | locus YDR162C, strain NBP2, hits give low values 1.01 | locus YDR195W, strain ref2 0.972 | locus YDR297W, strain sur2, hits give low values 1 | locus YDR318W, strain mcm21, hits give low values 1.01 | locus YDR334W, strain swr1, hits give low values 0.999 | locus YDR335W, strain msn5, hits give low values 0.982 | locus YDR388W, hits give low values 1.01 | locus YDR392W, strain spt3, hits give low values 0.985 | locus YDR502C, strain sam2, hits give low values 1.01 | locus YEL003W, strain gim4, hits give low values 0.991 | locus YEL037C, strain rad23, hits give low values 1.02 | locus YEL061C, strain CIN8 (second series), hits give low values 0.999 | locus YEL061C, strain CIN8, hits give low values 1.01 | locus YER015W, strain faa2, hits give low values 0.984 | locus YER016W, strain bim1, hits give low values 1.01 | locus YER110C, hits give low values 1.02 | locus YER111C, strain swi4, hits give low values 1.01 | locus YER155C, strain BEM2 (second series), hits give low values 1.01 | locus YER155C, strain BEM2, hits give low values 0.999 | locus YER167W, strain BCK2, hits give low values 1.01 | locus YFR010W, strain ubp6, hits give low values 0.986 | locus YGL078C, strain dbp3, hits give low values 0.979 | locus YGL086W, strain mad1, hits give low values 1.02 | locus YGL167C, strain pmr1, hits give low values 1 | locus YGL173C, strain kem1, hits give low values 1.03 | locus YGL227W, strain vid30, hits give low values 0.989 | locus YGL240W, strain doc1, hits give low values 1 | locus YGL248W, strain PDE1, hits give low values 0.991 | locus YGL253W, strain hxk2, hits give low values 0.997 | locus YGR078C, strain PAC10, hits give low values 0.966 | locus YGR135W, strain pre9, hits give low values 1.01 | locus YGR229C, strain SMI1, hits give low values 0.992 | locus YGR252W, strain gcn5, hits give low values 1.01 | locus YHR013C, strain ard1, hits give low values 1.04 | locus YHR027C, strain rpn1, hits give low values 0.995 | locus YHR030C, strain SLT2, hits give low values 0.997 and 0.958 | locus YHR079C, strain IRE1 (second series), hits give low values 1.02 | locus YHR079C, strain IRE1, hits give low values 0.961 | locus YHR094C, strain hxt1, hits give low values 1.01 | locus YHR129C, strain ARP1, hits give low values 1.01 | locus YHR142W, strain chs7, hits give low values 1.02 | locus YHR200W, strain rpn10, hits give low values 1.01 | locus YIL066C, strain RNR3, hits give low values 0.965 | locus YIL073C, strain SPO22, hits give low values 1.14 | locus YIL125W, strain kgd1, hits give low values 1 | locus YIR030C, strain dcg1, hits give low values 1.01 | locus YJL092W, strain hpr5, hits give low values 0.997 | locus YJL095W, strain BCK1 (second series), hits give low values 0.996 | locus YJL095W, strain BCK1, hits give low values 1 and 0.954 | locus YJL115W, strain asf1, hits give low values 0.983 | locus YJL129C, strain trk1, hits give low values 1.02 | locus YJL134W, strain LCB3, hits give low values 1 | locus YJL154C, strain vps35, hits give low values 1.01 | locus YJL164C, strain tpk1, hits give low values 1.01 | locus YJL166W, strain qcr8, hits give low values 1.02 | locus YJL168C, strain set2, hits give low values 1.01 | locus YJL187C, strain SWE1 (second series), hits give low values 1 | locus YJR043C, strain POL32, hits give low values 1.01 | locus YJR066W, strain TOR1, hits give low values 0.936
